Source: PubChem BioAssay (NCI)
About 79,000 compounds went through this panel and 15% of them were active in at least one assay; those are over-represented in the sample as a whole. A number with no mark means an inactive call. Activity calls are given as the source filed them. Rule as the data show it: active = growth inhibition above about 70%; inactive = the rest.

Assays:
[1] = NCI Yeast Anticancer Drug Screen. Data for the rad52 strain (AID 147);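 also: 0% = growth of vehicle-treated control cultures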; details: S. cerevisiae rad52 mutant growth inhibition, stronger effect = higher value
Procedure, shortened: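 Yeast strain carrying a DNA damage repair alteration was exposed to test compounds. Growth inhibition was measured relative to vehicle-treated controls.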

[2] = NCI Yeast Anticancer Drug Screen. Data for the wt1 strain (AID 149);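 also: 0% = growth of vehicle-treated wt1 cultures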; details: S. cerevisiae wt1 strain (SPY 50644) growth inhibition, stronger effect = higher value
Procedure, shortened: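 Vehicle-normalised growth inhibition; strain wt1; compound exposure.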

[3] = NCI Yeast Anticancer Drug Screen. Data for the rad50EPP+ strain (AID 151);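 also: 0% = growth of vehicle-treated control cultures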; details: S. cerevisiae rad50 mutant strain, stronger effect = higher value
Procedure, shortened: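 Yeast strain carrying rad50 alteration (rad50EPP+) exposed to compounds; growth inhibition measured relative to vehicle-treated controls.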

[4] = NCI Yeast Anticancer Drug Screen. Data for the mgt1 strain (AID 153); details: S. cerevisiae mgt1 mutant growth inhibition, stronger effect = higher value
Procedure, shortened: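 Yeast mgt1 strain (DNA repair/cell-cycle alteration panel) exposed to compounds; growth inhibition measured relative to vehicle-treated controls.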

[5] = NCI Yeast Anticancer Drug Screen. Data for the rad50 strain (AID 155);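 also: 0% = growth of vehicle-only cultures of the same strain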; details: S. cerevisiae rad50 strain growth inhibition, stronger effect = higher value
Procedure, shortened: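 A DNA repair-deficient yeast mutant serves as the test organism; compound-induced growth inhibition is calculated against vehicle-treated cells.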

[6] = NCI Yeast Anticancer Drug Screen. Data for the rad14 strain (AID 159);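 also: 0% = growth of vehicle-treated control cultures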; details: S. cerevisiae rad14 strain growth inhibition, stronger effect = higher value
Procedure, shortened: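 Vehicle-treated cultures served as the baseline for growth inhibition of a DNA repair-mutant yeast strain exposed to each compound.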

[7] = NCI Yeast Anticancer Drug Screen. Data for the sgs1 mgt1 strain (AID 161);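 also: 0% = growth of cultures given vehicle only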; details: S. cerevisiae sgs1 mgt1 strain, stronger effect = higher value
Procedure, shortened: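 Growth of a repair-deficient yeast mutant was monitored after compound treatment and expressed as inhibition relative to vehicle-treated cultures.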

[8] = NCI Yeast Anticancer Drug Screen. Data for the CLN2oe strain (AID 163);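 also: 0% = growth of vehicle-only control cultures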; details: S. cerevisiae CLN2oe strain, stronger effect = higher value
Procedure, shortened: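 Yeast cells carrying a defined cell-cycle control alteration were exposed to test compounds. Growth inhibition was scored against vehicle-treated control cultures.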

[9] = NCI Yeast Anticancer Drug Screen. Data for the cln2 rad14 strain (AID 165);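 also: 0% = growth equal to vehicle treated cultures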; details: S. cerevisiae cln2 rad14 strain, stronger effect = higher value
Procedure, shortened: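 Yeast carrying cln2 and rad14 alterations (cell cycle control and DNA damage repair) were exposed to compounds. Growth inhibition was measured against vehicle-treated controls.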

[10] = NCI Yeast Anticancer Drug Screen. Data for the bub3 strain (AID 167); details: S. cerevisiae bub3 mutant strain, stronger effect = higher value
Procedure, shortened: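 Inhibition values come from growth of compound-treated mutant yeast normalised to vehicle-treated controls.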

[11] = NCI Yeast Anticancer Drug Screen. Data for the wt2 strain (AID 169);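 also: 0% = growth of vehicle-treated yeast cultures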; details: S. cerevisiae wt2 strain growth inhibition, stronger effect = higher value
Procedure, shortened: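 Yeast cells were exposed to test compounds, and growth inhibition was measured relative to vehicle-treated controls.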

[12] = NCI Yeast Anticancer Drug Screen. Data for the sgs1 strain (AID 173);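 also: 0% = growth of vehicle-only control cultures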; details: S. cerevisiae sgs1 mutant, stronger effect = higher value
Procedure, shortened: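 Yeast mutant strains carrying defined defects in DNA damage repair or cell cycle control were exposed to test compounds. Growth inhibition was scored against vehicle-treated controls.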

[13] = NCI Yeast Anticancer Drug Screen. Data for the mlh1 rad18 strain (AID 175); details: S. cerevisiae mlh1 rad18 strain growth inhibition, stronger effect = higher value
Procedure, shortened: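 Growth inhibition of the yeast strain was measured after compound exposure and expressed relative to vehicle-treated controls. The strain carries defined defects in DNA damage repair.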

[14] = NCI Yeast Anticancer Drug Screen. Data for the rad18 strain (AID 177); details: S. cerevisiae rad18 mutant growth inhibition, stronger effect = higher value
Procedure, shortened: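 Yeast carrying a defined DNA damage repair alteration were exposed to compounds. Growth inhibition was expressed relative to vehicle-treated controls.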

[15] = NCI Yeast Anticancer Drug Screen. Data for the mec2-1 strain (AID 157); details: S. cerevisiae mec2-1 strain, stronger effect = higher value
Procedure, shortened: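 mec2-1 yeast strain, carrying an alteration in DNA damage repair or cell cycle control, was exposed to compounds; growth inhibition was measured relative to vehicle-treated controls.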

[16] = NCI Yeast Anticancer Drug Screen. Data for the mlh1 strain (AID 171);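 also: 0% = growth of vehicle-treated control cultures of the same strain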; details: S. cerevisiae mlh1 strain growth inhibition, stronger effect = higher value
Procedure, shortened: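 Yeast carrying a defined genetic alteration in DNA damage repair or cell cycle control were exposed to test compounds. Growth inhibition was measured relative to vehicle-treated controls.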

[17] = at 5.0 µM (retest, dose inferred, filed as 0.5)
[18] = at 50.0 µM (retest, dose inferred, filed as 5.0)

## CC1(Cl)CC(C)(/C=C/Cl)C(Cl)CC1Cl (stereo not drawn)
[1]; at 1.2 µM
  growth inhibition: 6%
[1]; at 3.7 µM
  growth inhibition: 8%
[1]; at 11.0 µM
  growth inhibition: 13%
[1]; at 33.0 µM
  growth inhibition: 22%
[1]; at 100.0 µM
  growth inhibition: 43%
[2]; at 1.2 µM
  growth inhibition: 3%
[2]; at 3.7 µM
  growth inhibition: 3%
[2]; at 11.0 µM
  growth inhibition: 3%
[2]; at 33.0 µM
  growth inhibition: 10%
[2]; at 100.0 µM
  growth inhibition: 35%
[3]; at 1.2 µM
  growth inhibition: 2%
[3]; at 3.7 µM
  growth inhibition: 0%
[3]; at 11.0 µM
  growth inhibition: 6%
[3]; at 33.0 µM
  growth inhibition: 15%
[3]; at 100.0 µM
  growth inhibition: 24%
[4]; at 1.2 µM
  growth inhibition: 2%
[4]; at 3.7 µM
  growth inhibition: 1%
[4]; at 11.0 µM
  growth inhibition: 3%
[4]; at 33.0 µM
  growth inhibition: 5%
[4]; at 100.0 µM
  growth inhibition: 43%
[5]; at 1.2 µM
  growth inhibition: -1%
[5]; at 3.7 µM
  growth inhibition: -8%
[5]; [17]
  growth inhibition: 12%
[5]; at 11.0 µM
  growth inhibition: -3%
[5]; at 33.0 µM
  growth inhibition: 28%
[5]; [18]
  growth inhibition: -8%
[5]; at 50.0 µM
  growth inhibition: 58.6%
[5]; at 100.0 µM
  growth inhibition: 48%
[6]; at 1.2 µM
  growth inhibition: 4%
[6]; at 3.7 µM
  growth inhibition: 1%
[6]; at 11.0 µM
  growth inhibition: 5%
[6]; at 33.0 µM
  growth inhibition: 16%
[6]; at 100.0 µM
  growth inhibition: 48%
[7]; [17]
  growth inhibition: 1%
[7]; [18]
  growth inhibition: -17%
[7]; at 50.0 µM
  growth inhibition: 51%
[8]; at 1.2 µM
  growth inhibition: 3%
[8]; at 3.7 µM
  growth inhibition: 5%
[8]; at 11.0 µM
  growth inhibition: 8%
[8]; at 33.0 µM
  growth inhibition: 23%
[8]; at 100.0 µM
  growth inhibition: 49%
[9]; [17]
  growth inhibition: 40%
[9]; [18]
  growth inhibition: -20%
[9]; at 50.0 µM
  growth inhibition: 45%
[10]; at 1.2 µM
  growth inhibition: 2%
[10]; at 3.7 µM
  growth inhibition: 0%
[10]; [17]
  growth inhibition: -3%
[10]; at 11.0 µM
  growth inhibition: 2%
[10]; at 33.0 µM
  growth inhibition: 12%
[10]; [18]
  growth inhibition: -8%
[10]; at 50.0 µM
  growth inhibition: 15.4%
[10]; at 100.0 µM
  growth inhibition: 31%
[11]; at 1.2 µM
  growth inhibition: 0%
[11]; at 3.7 µM
  growth inhibition: 1%
[11]; at 11.0 µM
  growth inhibition: 3%
[11]; at 33.0 µM
  growth inhibition: 16%
[11]; at 100.0 µM
  growth inhibition: 50%
[12]; at 1.2 µM
  growth inhibition: 4%
[12]; at 3.7 µM
  growth inhibition: 2%
[12]; at 11.0 µM
  growth inhibition: 2%
[12]; at 33.0 µM
  growth inhibition: 28%
[12]; at 100.0 µM
  growth inhibition: 64%
[13]; [17]
  growth inhibition: 8%
[13]; [18]
  growth inhibition: -23%
[13]; at 50.0 µM
  growth inhibition: 79.4% (active)
[14]; at 1.2 µM
  growth inhibition: 5%
[14]; at 3.7 µM
  growth inhibition: 5%
[14]; at 11.0 µM
  growth inhibition: 12%
[14]; at 33.0 µM
  growth inhibition: 30%
[14]; at 100.0 µM
  growth inhibition: 48%

## C=CC[N+]12CN3CN(CN(C3)C1)C2
[1]; at 1.2 µM
  growth inhibition: -8%
[1]; at 3.7 µM
  growth inhibition: 5%
[1]; at 11.0 µM
  growth inhibition: -11%
[1]; at 33.0 µM
  growth inhibition: -5%
[1]; at 100.0 µM
  growth inhibition: 29%
[2]; at 1.2 µM
  growth inhibition: -10%
[2]; at 3.7 µM
  growth inhibition: -28%
[2]; at 11.0 µM
  growth inhibition: -21%
[2]; at 33.0 µM
  growth inhibition: -23%
[2]; at 100.0 µM
  growth inhibition: 41%
[3]; at 1.2 µM
  growth inhibition: 7%
[3]; at 3.7 µM
  growth inhibition: 2%
[3]; at 11.0 µM
  growth inhibition: -31%
[3]; at 33.0 µM
  growth inhibition: 16%
[3]; at 100.0 µM
  growth inhibition: 68%
[5]; at 1.2 µM
  growth inhibition: 8%
[5]; at 3.7 µM
  growth inhibition: -1%
[5]; [17]
  growth inhibition: 38%
[5]; at 11.0 µM
  growth inhibition: -21%
[5]; at 33.0 µM
  growth inhibition: -3%
[5]; [18]
  growth inhibition: 65%
[5]; at 50.0 µM
  growth inhibition: 29.8%
[5]; at 100.0 µM
  growth inhibition: 32%
[15]; at 1.2 µM
  growth inhibition: -12%
[15]; at 3.7 µM
  growth inhibition: -24%
[15]; [17]
  growth inhibition: 43%
[15]; at 11.0 µM
  growth inhibition: -31%
[15]; at 33.0 µM
  growth inhibition: 45%
[15]; [18]
  growth inhibition: 70% (active)
[15]; at 50.0 µM
  growth inhibition: 20.6%
[15]; at 100.0 µM
  growth inhibition: 98% (active)
[6]; at 1.2 µM
  growth inhibition: -35%
[6]; at 3.7 µM
  growth inhibition: -34%
[6]; at 11.0 µM
  growth inhibition: -31%
[6]; at 33.0 µM
  growth inhibition: -16%
[6]; at 100.0 µM
  growth inhibition: 31%
[7]; [17]
  growth inhibition: -2%
[7]; [18]
  growth inhibition: 98% (active)
[7]; at 50.0 µM
  growth inhibition: 59.8%
[8]; at 1.2 µM
  growth inhibition: -24%
[8]; at 3.7 µM
  growth inhibition: -32%
[8]; at 11.0 µM
  growth inhibition: -17%
[8]; at 33.0 µM
  growth inhibition: -9%
[8]; at 100.0 µM
  growth inhibition: 70% (active)
[9]; [17]
  growth inhibition: 67%
[9]; [18]
  growth inhibition: 96% (active)
[9]; at 50.0 µM
  growth inhibition: 7.55%
[10]; at 1.2 µM
  growth inhibition: -1%
[10]; at 3.7 µM
  growth inhibition: 12%
[10]; [17]
  growth inhibition: 20%
[10]; at 11.0 µM
  growth inhibition: 12%
[10]; at 33.0 µM
  growth inhibition: 75% (active)
[10]; [18]
  growth inhibition: 97% (active)
[10]; at 50.0 µM
  growth inhibition: 2.1%
[10]; at 100.0 µM
  growth inhibition: 94% (active)
[11]; at 1.2 µM
  growth inhibition: -49%
[11]; at 3.7 µM
  growth inhibition: -52%
[11]; at 11.0 µM
  growth inhibition: -52%
[11]; at 33.0 µM
  growth inhibition: -28%
[11]; at 100.0 µM
  growth inhibition: 23%
[16]; at 1.2 µM
  growth inhibition: -25%
[16]; at 3.7 µM
  growth inhibition: -22%
[16]; at 11.0 µM
  growth inhibition: -23%
[16]; at 33.0 µM
  growth inhibition: 13%
[16]; at 100.0 µM
  growth inhibition: 74% (active)
[12]; at 1.2 µM
  growth inhibition: -20%
[12]; at 3.7 µM
  growth inhibition: -17%
[12]; at 11.0 µM
  growth inhibition: -21%
[12]; at 33.0 µM
  growth inhibition: -4%
[12]; at 100.0 µM
  growth inhibition: 43%
[13]; [17]
  growth inhibition: 38%
[13]; [18]
  growth inhibition: 52%
[13]; at 50.0 µM
  growth inhibition: 10.2%
[14]; at 1.2 µM
  growth inhibition: 18%
[14]; at 3.7 µM
  growth inhibition: 19%
[14]; at 11.0 µM
  growth inhibition: -13%
[14]; at 33.0 µM
  growth inhibition: 13%
[14]; at 100.0 µM
  growth inhibition: 12%
